Bioassay records as filed in PubChem BioAssay.
Many of the other results were omitted from the sample, so hits are more common in it than they were.
EZH2 inh: inhibitors of human EZH2/PRC2 methyltransferase; inhibition, % at 12.5 µM; 57,000 compounds, 0.35% hits; Q15910; PRC2 H3K27 methylation, DELFIA TRF, 1 h;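 active = mean inhibition of replicates at least 50% and every single replicate also reaching 50%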;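 note: dimethyl H3K27 on biotinylated H3 21-44 peptide detected by antibody; plate controls were median neutral control wells for no effect and median positive control wells for full effect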
Target sequence (Q15910 whole entry, looked up): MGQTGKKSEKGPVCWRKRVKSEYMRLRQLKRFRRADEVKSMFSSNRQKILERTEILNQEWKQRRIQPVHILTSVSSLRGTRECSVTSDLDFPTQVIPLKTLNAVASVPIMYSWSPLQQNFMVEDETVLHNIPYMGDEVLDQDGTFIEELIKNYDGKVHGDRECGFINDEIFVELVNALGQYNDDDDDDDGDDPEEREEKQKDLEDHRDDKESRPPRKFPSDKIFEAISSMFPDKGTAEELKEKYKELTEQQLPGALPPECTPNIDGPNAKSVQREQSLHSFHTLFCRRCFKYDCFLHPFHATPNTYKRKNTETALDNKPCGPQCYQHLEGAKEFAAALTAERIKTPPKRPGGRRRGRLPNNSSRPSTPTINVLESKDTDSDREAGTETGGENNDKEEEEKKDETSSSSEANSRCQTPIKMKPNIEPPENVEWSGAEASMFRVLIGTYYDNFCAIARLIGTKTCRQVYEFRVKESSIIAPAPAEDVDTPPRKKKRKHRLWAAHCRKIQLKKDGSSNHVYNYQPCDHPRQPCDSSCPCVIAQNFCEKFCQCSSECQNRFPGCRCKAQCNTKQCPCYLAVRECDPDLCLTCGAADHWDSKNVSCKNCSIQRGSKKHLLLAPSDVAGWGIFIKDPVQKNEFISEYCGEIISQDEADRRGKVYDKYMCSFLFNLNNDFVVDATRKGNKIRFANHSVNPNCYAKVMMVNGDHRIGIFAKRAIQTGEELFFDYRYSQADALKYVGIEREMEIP
Starred values were filed as active, the others as inactive.

SMILES | EZH2 inh
COC(=O)c1ccccc1NC(=O)Cn1c(C)ccc1C | -8.0
Cc1cc(=O)oc2c(O)c(O)ccc12 | -3.3
COC(=O)C(CC#Cc1ccc2c(c1)[C@]1(C(=O)N2)[C@H](c2ccccc2OCCO)N2[C@H](c3ccccc3)[C@H](c3ccccc3)OC(=O)[C@H]2[C@@H]1C(=O)O)C(=O)OC | 69.2*
CC(Sc1nc(-c2ccccc2)c(C#N)c(=O)[nH]1)C(=O)Nc1cccc(Cl)c1 (stereo unspecified) | 62.7*
CC(O)CCCc1cc(O)cc(O[C@@H]2O[C@H](CO)[C@@H](O)[C@H](O)[C@H]2O)c1 (stereo partly specified) | 5.4
O=C1O[C@H](c2ccccc2)[C@H](c2ccccc2)N2[C@H]1[C@@H](C(=O)N1CCN(c3ncccn3)CC1)[C@]1(C(=O)Nc3ccc(C#CCCO)cc31)[C@H]2c1ccc(O)cc1 | -25.6
CC1CCC2C(C)(C)C(=O)CC[C@]2(C)C12Cc1c(O)cc3c(c1O2)CN(C(CCC(=O)O)C(=O)O)C3=O (stereo partly specified) | 2.6
Cc1ccc(NC(=O)CN(c2cccc(F)c2)S(C)(=O)=O)cc1 | -11.2
COC(=O)C(CC#Cc1ccc2c(c1)[C@]1(C(=O)N2)[C@H](C(=O)N2CCCCCCC2)[C@H]2C(=O)O[C@H](c3ccccc3)[C@H](c3ccccc3)N2[C@@H]1c1ccccc1OCCO)C(=O)OC | -9.8
COC(=O)c1c(NC(=S)Nc2cc3oc4ccccc4c3cc2OC)sc2c1CCCC2 | -1.7
O=C(CCCCCC(=O)N/N=C/c1ccc(O)c2ccccc12)NO | -1.9
COC(=O)CCCCCCC(=O)N/N=C/c1ccc(OCCO)cc1 | 17.6
CCN(CC)C(=O)c1cc(-c2ccc(Cl)c(Cl)c2)on1 | 28.5
O=C(CCN1C(=O)c2ccccc2C1=O)Oc1c(-c2ccccc2)oc2ccccc2c1=O | 30.5
C[C@@H]1O[C@@H](O[C@@H]2[C@@H](O)[C@H](OCCc3ccc(O)c(O)c3)O[C@H](CO[C@@H]3OC[C@](O)(CO)[C@H]3O)[C@H]2OC(=O)/C=C/c2ccc(O)c(O)c2)[C@H](O[C@@H]2OC[C@H](O)[C@H](O)[C@H]2O)[C@H](O)[C@H]1O | 68.3*
COc1ccccc1OCC(O)Cn1cnc2ccccc21 (stereo unspecified) | 3.0
O=C(CCCCC(=O)N/N=C/c1ccc(O)c(O)c1O)NO | 76.0*
Cc1c(CCC(=O)O)c(=O)oc2cc(OCC(=O)O)ccc12 | -21.6
COc1ccc(C)cc1S(=O)(=O)N1CCC(C(=O)Nc2cccc(SC)c2)CC1 | 17.5
O=C(CCCCCC(=O)N/N=C/c1cc(O)ccc1O)NO | 0.1
O=C(CSc1nc2sc3c(c2c(=O)[nH]1)CCCC3)N(c1ccccc1)c1ccccc1 | 31.5
COC(=O)c1ccccc1NC(=O)CNC(=O)c1ccccc1 | -6.9
CC(C)(C)c1cc(C(C)(C)C)n(-c2ccc(-n3cccc3)cc2)n1 | -5.3
O=C(CSc1ncn[nH]1)N(c1ccccc1)c1ccccc1 | 3.8
COc1cccc(OC)c1C(=O)NC(=S)Nc1cccc(-c2nn3c(C)nnc3s2)c1 | 4.3
SMILES | EZH2 inh
O=C(N/N=C/c1cccc2ccccc12)c1ccccc1O | 1.8
COc1ccc(NC(=O)CSc2nnc(C)c(=O)[nH]2)cc1Cl | -13.0
O=C(O)c1ccc(C(Nc2ccccn2)c2cc(Cl)c3cccnc3c2O)cc1 (stereo unspecified) | -2.8
O=c1cc(CSc2nc3sc4c(c3c(=O)n2Cc2ccco2)CCC4)[nH][nH]1 | -5.4
NC(=O)CSc1nnc(Cc2ccccc2)n1-c1ccccc1 | -1.9
O=C(NO)c1cccc(C(=O)N/N=C/c2cc(Br)cc(Br)c2O)c1 | -26.7
COC(=O)CCCCCCC(=O)N/N=C/c1ccc(-c2cccc(Cl)c2)o1 | 54.4*
CC(=O)N(Cc1ccc(C(C)C)cc1)c1ccc2oc(-c3ccccc3)nc2c1 | 58.0*
Cc1cc(N2CC(C)CC(C)C2)nc2ccc(NC(=O)CCC(=O)Nc3ccc(F)cc3Cl)cc12 (stereo unspecified) | -12.4
O=C1O[C@@H](c2ccccc2)[C@@H](c2ccccc2)N2[C@@H](c3ccc(OCCO)cc3)[C@]3(C(=O)Nc4ccc(C#CC5(O)CCCCCC5)cc43)[C@@H](C(=O)NC[C@H](O)c3ccccc3)[C@H]12 | -26.7
O=C1O[C@H](c2ccccc2)[C@H](c2ccccc2)N2[C@H]1[C@@H](C(=O)O)[C@]1(C(=O)Nc3ccc(C#CCCO)cc31)[C@H]2c1ccccc1OCCO | 22.8
CC1=C(C(=O)OCc2ccccc2)C2(O)C(=O)c3ccccc3C2(O)N1 (stereo unspecified) | 24.2
COC(=O)c1ccccc1NC(=O)CCSc1ccc(C)cc1 | 54.3*
C[C@@H]1CN([C@@H](C)CO)S(=O)(=O)c2ccc(C#CCC3CCCC3)cc2O[C@H]1CN(C)Cc1cccc(C(=O)O)c1 | 61.9*
CC(C)=CCC[C@H](C)C/C=N/NC(=O)CCCCCC(=O)NO | -37.9
C[C@@H]1O[C@@H](O[C@@H]2[C@@H](O)[C@H](Oc3cc(O)c4c(c3)OC(c3ccc(O)cc3)CC4=O)O[C@H](COC3OCC(O)C(O)C3O)[C@H]2O)[C@H](O)[C@H](O)[C@H]1O (stereo partly specified) | -14.3
N#C/C(=C\c1ccc(O)c(O)c1)C(=O)c1ccc(O)c(O)c1 | 93.5*
O=C(CSc1nnc(-c2ccccc2)n1-c1ccccc1)Nc1ccccc1C(F)(F)F | 12.8
Cc1cc(C)c(S(=O)(=O)N(C)CC(=O)Nc2ccc(Cl)cc2Cl)c(C)c1 | 24.1
O=C(CCN1C(=O)C2C3C=CC(C3)C2C1=O)Oc1cccc2cccnc12 (stereo unspecified) | -4.0
CC(Sc1nc2ccccc2[nH]1)C(=O)Nc1cccc(Cl)c1 (stereo unspecified) | 2.1
O=C(CSc1nc2sc3c(c2c(=O)[nH]1)CCCC3)Nc1ccc(Cl)cc1 | 2.0
COC(=O)C(CC#Cc1ccc2c(c1)[C@]1(C(=O)N2)[C@H](C(=O)O)[C@H]2C(=O)O[C@H](c3ccccc3)[C@H](c3ccccc3)N2[C@@H]1c1ccc(OCCO)cc1)C(=O)OC | 39.5
O=C(COc1cccc(NC(=O)c2ccc([N+](=O)[O-])cc2)c1)c1ccc(F)cc1 | 2.5
Oc1ccc(/C=C/c2cc(O)cc(O)c2)cc1 | -7.7
